{"source": "PubChem BioAssay (NCI)", "note": "The panel holds about 83,000 compounds, 20% with a hit somewhere; the sample as a whole holds those more often.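 48-hour exposure, single concentration, 96-well plates; percent growth endpoint where 0 means no net growth. Active: below 10.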 Activity calls are given as the source filed them."}
{"tested_on": "MDA-MB-468 breast", "assay": "NCI-60 one-dose screen, 48 h (100 = growth as untreated, 0 = no growth, -100 = all killed)", "conditions": "10 µM unless noted"}
{"smiles": "Oc1c(CN2CCCC2)cc(COCc2ccc(Br)cc2)c2cccnc12", "growth": "-28.2% (active)"}
{"smiles": "CC1NC(=O)NC1CCCCCC(=O)O", "note": "(stereo unspecified)", "growth": "101% (inactive)"}
{"smiles": "CC1(C)CC[C@]2(C(=O)Nc3ccccn3)CC[C@]3(C)C(=CC[C@@H]4[C@@]5(C)C/C(=C/c6ccncc6)C(=O)C(C)(C)[C@@H]5CC[C@]43C)[C@@H]2C1", "growth": "19.2% (inactive)"}
{"smiles": "COc1cc(CCC[P+](c2ccccc2)(c2ccccc2)c2ccccc2)c(OC)c(OC)c1OC", "growth": "30.3% (inactive)"}
{"smiles": "Cc1ccc(/C=N/NC(N)=S)s1", "growth": "101% (inactive)"}
{"smiles": "CC(=O)OC1CC2C(C)(C)CCC[C@]2(C)C2=C1C(O)=C(C(C)C)C(=O)C2=O", "note": "(stereo partly specified)", "growth": "-49.5% (active)"}
{"smiles": "Cc1nn(-c2cc(NC3CCC(O)CC3)c3c(=O)[nH]c(CCC(F)(F)F)cc3c2)c2c1C(=O)CC(C)(C)C2", "note": "(stereo unspecified)", "growth": "5.19% (active)"}
{"smiles": "COc1ccc(C(=O)c2cc3c(OC)c(OC)c(OC)cc3[nH]2)cc1", "growth": "20.6% (inactive)"}
{"smiles": "Oc1ccc(-c2nnc(SCc3ccc(O)c4ncccc34)n2-c2ccccc2)cc1", "growth": "-13.6% (active)"}
{"smiles": "Cc1ccc(C[P+](c2ccccc2)(c2ccccc2)c2ccccc2)cc1", "growth": "-12.9% (active)"}
{"smiles": "O=[N+]([O-])c1ccc2c(c1)Cc1cc(I)ccc1-2", "growth": "105% (inactive)"}
{"smiles": "CC(=O)Nc1nc(C(=O)N2N=C(C)/C(=C/c3cccs3)C2=O)cs1", "growth": "103% (inactive)"}
{"smiles": "CCOC(=O)c1cc(C(=O)c2cc(OC)c(OC)c(OC)c2)n2nc(C)ccc12", "growth": "37.4% (inactive)"}
{"smiles": "CCCCCc1ccc(S(=O)(=O)Nc2cc(-c3csc(NC(=O)CN4CCN(CCO)CC4)n3)ccc2OC)cc1", "growth": "69.1% (inactive)"}
{"smiles": "CN1C(=O)N(C)C2C1NN=c1s/c(=C\\c3ccccn3)c(=O)n12", "note": "(stereo unspecified)", "growth": "88.8% (inactive)"}
{"smiles": "CC(C)(C)c1cc(C(=O)Nc2ccccc2C(=O)NCCN)cc(C(C)(C)C)c1", "growth": "-76.7% (active)"}
{"smiles": "N#CC1=C(N)Oc2c(sc3c(Br)cccc23)C1c1ccc(F)cc1", "note": "(stereo unspecified)", "growth": "11% (inactive)"}
{"smiles": "Cn1c(COC(=O)N2CCCCC2)nc2c(N3CCOCC3)nc(-c3ccccc3)nc21", "growth": "-61.7% (active)"}
{"smiles": "NC1=NN=C(N)C1=Cc1cc2ccccc2n2nnnc12", "growth": "94.8% (inactive)"}
{"smiles": "COc1cc(/C=C2\\COc3ccc(O)cc3C2=O)cc(OC)c1", "growth": "54.1% (inactive)"}
{"smiles": "CCCCc1nc2c(N)nc3ccccc3c2n1Cc1ccc(OC)cc1", "growth": "41.2% (inactive)"}
{"smiles": "C#CCn1c2c(c3ccccc31)C[C@]1(C)[C@H]3CC[C@@H]4[C@@H]5C(=CCC[C@H]5C(=C)C)CC[C@@]4(C)[C@]3(C)CC[C@H]1C2(C)C", "growth": "117% (inactive)"}
{"smiles": "C=C1C(=O)O[C@H]2[C@H]1CC/C(COC(=O)CCC(=O)NCCOCCOCC(=O)Nc1ccc(OC)c(C(N)=O)c1O)=C\\CC[C@@]1(C)O[C@@H]21", "growth": "-17.5% (active)"}
{"smiles": "CC(=O)Nc1ccc(C(=O)CCl)cc1", "growth": "8.65% (active)"}
{"smiles": "Nc1nc(N)c2c(n1)NC(c1ccc(Cl)cc1)CC(c1ccc(Nc3nc(NCCO)nc(N4CCOCC4)n3)cc1)=N2", "note": "(stereo unspecified)", "growth": "73.7% (inactive)"}
{"smiles": "COc1ccc(/C=C/c2nc(Nc3cccc(NC(C)=O)c3)c3ccccc3n2)cc1", "growth": "67.1% (inactive)"}
{"smiles": "Cc1csc(/N=C(N)/N=C(\\N)c2cccc(Br)c2)n1", "growth": "79.7% (inactive)"}
{"smiles": "Cc1cccc(CC(=O)c2ccccc2)n1", "growth": "92.8% (inactive)"}
{"smiles": "C=C1C(=O)O[C@H]2[C@H]1CC/C(COC(=O)c1ccccc1)=C\\CC[C@@]1(C)O[C@@H]21", "growth": "-28.7% (active)"}
{"smiles": "CCCCC(CC)COC(C)=O", "note": "(stereo unspecified)", "growth": "106% (inactive)"}
{"smiles": "N#Cc1c(-c2ccc(F)cc2)cc(-c2cccc(Cl)c2)[nH]c1=O", "growth": "81.4% (inactive)"}
{"smiles": "O=C(Cn1c(=O)sc2ccccc21)NNS(=O)(=O)c1ccccc1[N+](=O)[O-]", "growth": "107% (inactive)"}
{"smiles": "COc1ccc(C2=Nn3c(nnc3-n3nc(C)cc3C)SC2)cc1", "growth": "22.2% (inactive)"}
{"smiles": "CC[C@H]1OC(=O)[C@H](C)[C@@H](O[C@H]2C[C@@](C)(OC)[C@@H](O)[C@H](C)O2)[C@H](C)[C@@H](O[C@@H]2O[C@H](C)C[C@H](N(C)C)[C@H]2O)[C@](C)(OC)C/C(C)=C2/O[C@@]1(C)C=C2C", "growth": "-73.7% (active)"}
{"smiles": "COc1ccc(Nc2ncccc2NC(=O)c2cn(Cc3cccc(Oc4ccccc4)c3)nn2)cc1OC", "growth": "55.6% (inactive)"}
{"smiles": "CCc1c2c(nc3ccc(OC(=O)OCc4ccc(B5OC(C)(C)C(C)(C)O5)cc4)cc13)-c1cc3c(c(=O)n1C2)COC(=O)[C@]3(O)CC", "growth": "-33.6% (active)"}
